Results taken from PubChem BioAssay (Tox21).
The source made the active and inactive calls. Entries that show only a call come without a potency. Calls follow the shape of the dose curve; as a rule, active = well fitted curve in the direction sought with a large enough effect in the repeat runs; inconclusive = weak or mixed curves; inactive = flat fitted curve, though single readings scatter.

Assay: qHTS assay to test for compound auto fluorescence at 590 nm (red) in HepG2 cell free culture (AID 720684)
Details: cell-free medium autofluorescence, red 540/590 nm; series mostly up to 46 µM
Text: U.S. Tox21 Program National Center for Advancing Translational Sciences [NCATS] NIH Chemical Genomics Center [NCGC] U.S. Environmental Protection Agency [EPA] National Institutes of Environmental Health Sciences [NIEHS] National Toxicology Program [NTP] U.S. Food and Drug Administration [FDA] Tox21 Assay Overview: Compound auto fluorescence often interferes with screening of the compound library against various biological targets and signaling pathways. Some of these compounds may have fluorophoric properties. Such properties may interfere with the assay outputs resulting in false positives and/or negatives. To decrease such complications and ensure the compound activities are relevant in terms of biological response, the Tox21 10K compound library was screened for auto fluorescence. From the fluorophores used as reporter signals in our screening assays, the auto fluorescence equivalencies of compounds against three fluorophores have been evaluated: Triamterene, Fluorescein and Rose Bengal sodium for blue, green and red fluorescence, respectively. The fluorescence intensities were measured using Excitation/Emission wavelengths at 405/460nm, 485/535nm and 540/590nm for blue, green and red labels, respectively. This assay includes the red fluorescence data.
Tox21 Assay Protocol Summary: 5 uL of culture medium (MEM containing 10% FBS) per well was dispensed into black wall/clear bottom 1536-well plates using a Multidrop Combi Dispenser (ThermoFisher Scientific, Waltham, MA). After 23 nL compound or DMSO vehicle was transferred into assay plate by a pintool work station (Kalypsys, San Diego, CA), fluorescence intensities in the assay plates were measured by an Envision (PerkinElmer, Shelton, CT) plate reader using three labels for measuring blue, green and red fluorescence at […] 460, 535 and 590nm respectively.
For `CCCCCCCCCCCCCCCCCC(=O)OC[C@@H](O)[C@H]1OC[C@H](O)[C@H]1O`, the Potency was “inactive”. For `CCCCC[C@H](O)/C=C/[C@@H]1[C@H]2C/C(=C/CCCC(=O)O)O[C@H]2C[C@H]1O`, the Potency was “inactive”. For `OC[C@H]1O[C@@H](O[C@H]2[C@H](O)[C@@H](O)[C@H](O)O[C@@H]2CO)[C@H](O)[C@@H](O)[C@@H]1O`, the Potency was “inactive”. With `Cc1c(O)cc2c(c1C)O[C@](C)(CCC[C@H](C)CCC[C@H](C)CCCC(C)C)CC2` the Potency was “inactive”. For `O=C(O)CC/C=C\CC[C@@H]1[C@@H](N2CCCCC2)[C@@H](O)C[C@@H]1OCc1ccc(-c2ccccc2)cc1`, the Potency was “inactive”. In the case of `CC1C(=O)CC2C3(C)CCC2(C(C)C(=O)O)C(=O)C13` (stereo not given), the Potency is reported as “inactive”. With `N[C@H](CCC(=O)O)C(=O)O` the Potency was “inactive”. For `C/C(=C(\CCOC(=O)c1ccccc1)SS/C(CCOC(=O)c1ccccc1)=C(/C)N(C=O)Cc1cnc(C)nc1N)N(C=O)Cc1cnc(C)nc1N`, the Potency was “inactive”. With `CC(=O)O[C@H]1CC[C@@]2(C)C(=CC[C@H]3[C@@H]4CC[C@H](C(C)=O)[C@@]4(C)CC[C@@H]32)C1` the Potency was “inactive”. For `COc1ccc(C(=O)Nc2ccccc2CCC2CCCCN2C)cc1` (stereo not given), the Potency was “inactive”. With `COc1ccc2c(=O)c(C)c(-c3ccccc3)oc2c1CN(C)C` the Potency was “inactive”. With `CCCOc1ccc2nc(NC(=O)OC)sc2c1` the Potency was “inactive”. In the case of `CCN(CC)CCC(=O)N1c2ccccc2Sc2ccc(Cl)cc21`, the Potency is reported as “inactive”. With `CN[C@@H]1CCc2[nH]c3ccc(C(N)=O)cc3c2C1` the Potency was “inactive”. With `CN1CCC(OC(=O)C(Oc2ccc(Cl)cc2)Oc2ccc(Cl)cc2)CC1` the Potency was “inactive”. In the case of `CC(C)CCC[C@@H](C)[C@H]1CC(=O)C2=C3CC[C@H]4C[C@@H](O)CC[C@]4(C)[C@H]3CC[C@@]21C`, the Potency is reported as “inactive”. In the case of `O=C1CSC2(CCN(CCCN3c4ccccc4Sc4ccc(Cl)cc43)CC2)N1`, the Potency is reported as “inactive”. With `CCC(=O)NS(=O)(=O)c1ccc(-c2c(-c3ccccc3)noc2C)cc1` the Potency was “inactive”. For `CCN(CC)CCOc1ccc(-c2nc3cc(Cl)ccc3s2)cc1`, the Potency was “inactive”. In the case of `O=C(CCCCCCCCCCCCC1CCCC1)Nc1ccc(S(=O)(=O)c2ccc(NC(=O)CCCCCCCCCCCCC3CCCC3)cc2)cc1`, the Potency is reported as “inactive”. For `CN(C)c1ccc(C(=C2C=CC(=[N+](C)C)C=C2)c2c(O)c(S(=O)(=O)[O-])cc3cc(S(=O)(=O)O)ccc23)cc1`, the Potency was “inactive”. For `C=C1C(=O)O[C@H]2[C@H]1CC/C(C)=C\CC[C@@]1(C)O[C@@H]21`, the Potency was “inactive”. In the case of `CCOc1ccc(N=C(C)Nc2ccc(OCC)cc2)cc1`, the Potency is reported as “inactive”. In the case of `CCC(=O)O[C@]1(C(=O)CCl)[C@@H](C)C[C@H]2[C@@H]3C[C@H](F)C4=CC(=O)C=C[C@]4(C)[C@@]3(F)[C@@H](O)C[C@@]21C`, the Potency is reported as “inactive”. In the case of `CNC[C@@H]1CC[C@@H](N)[C@@H](O[C@H]2[C@H](O)[C@@H](O[C@H]3OC[C@](C)(O)[C@H](NC)[C@H]3O)[C@H](N)C[C@@H]2N)O1`, the Potency is reported as “inactive”. For `C[N+](C)(CCCCCC[N+](C)(C)C1c2ccccc2-c2ccccc21)C1c2ccccc2-c2ccccc21`, the Potency was “inactive”. For `NCCCC[C@H](N)C(=O)O`, the Potency was “inactive”. For `Nc1ncnc(Nc2ccc(Cl)cc2)n1`, the Potency was “inactive”. In the case of `CCOc1ccc(N=Nc2ccc(N)cc2N)cc1`, the Potency is reported as “inactive”. In the case of `CCC(=O)c1ccc2c(c1)N(CCCN1CCN(CCO)CC1)c1ccccc1S2`, the Potency is reported as “inactive”. In the case of `CCCCCCOc1ccc(C(=N)N(CCCC)CCCC)c2ccccc12`, the Potency is reported as “inactive”. For `C=C[C@]1(C)C[C@@H](OC(=O)CSCCN(CC)CC)[C@]2(C)[C@H](C)CC[C@]3(CCC(=O)[C@H]32)[C@@H](C)[C@@H]1O`, the Potency was “inactive”. With `COc1ccccc1N1CCN(CCCC(=O)c2ccc(F)cc2)CC1` the Potency was “inactive”. For `CCOC(=O)c1cc(-c2ccccc2)nc2ccc(C)cc12`, the Potency was “inactive”. For `CCCCCCCN(CC)CCCC(O)c1ccc(NS(C)(=O)=O)cc1` (stereo not given), the Potency was “inactive”. For `COc1cc(/C=C/C(=O)N2CCN(CC(=O)N3CCCC3)CC2)cc(OC)c1OC`, the Potency was “inactive”. With `O=C(/C=C/c1cccc(F)c1)NC1CC1` the Potency was “inactive”. With `CN(C)CCCN1c2ccccc2C(C)(C)c2ccccc21` the Potency was “inactive”. In the case of `CCC(=O)NCCC1CCc2ccc3c(c21)CCO3` (stereo not given), the Potency is reported as “inactive”. With `O=C1C(=O)c2ncccc2-c2cccnc21` the Potency was “inactive”.
